According to PubChem BioAssay (NCATS):
Inconclusive results are not listed. Values without a mark were called inactive. The source made the active and inactive calls. Calls come from the whole dose curve; as a rule, active = well fitted curve in the direction sought with a large enough effect; inconclusive = small, poorly fitted or top-dose-only effect, or another doubt; inactive = no such curve, though single readings can be large; an effect the other way counts as inactive or inconclusive.

Assay: qHTS of pediatric cancer cell lines to identify multiple opportunities for drug repurposing: Primary screen for BT-37 cells (AID 1347094);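 for activity change, negative = cytotoxic: plate controls were DMSO for no effect and bortezomib for full effect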
Conditions: BT-37 viability, CellTiter-Glo luminescence, 48 h; series mostly up to 57.3 µM; activity change, negative = cytotoxic: at the top concentration
How it was run: (§1)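 Viability was measured as metabolically active cells after 48 hours of treatment, read by CellTiter-Glo luminescence. Compounds were tested at multiple final concentrations, giving concentration-response curves.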
Potency is the fitted concentration of half-maximal effect.

Structure (SMILES) | activity change, negative = cytotoxic [%] | Potency
O=C(O)P(=O)(O)O | 13.2 | 
CC(C)n1c(/C=C/[C@@H](O)C[C@@H](O)CC(=O)O)c(-c2ccc(F)cc2)c2ccccc21 |  | 15.5 µM (active)
C=C[C@H]1CN2CC[C@H]1C[C@@H]2[C@@H](O)c1ccnc2ccc(OC)cc12 | 5.47 | 
O=C(O)CCNC(=O)c1ccccc1 | 0.194 | 
CC(C)NCC(O)c1ccc2ccccc2c1 (stereo unspecified) | 6.66 | 
CC(=C(CCOC(=O)C(C)C)SSC(CCOC(=O)C(C)C)=C(C)N(C=O)Cc1cnc(C)nc1N)N(C=O)Cc1cnc(C)nc1N | 13.4 | 
CC1(C)OC[C@@H]2O[C@@]3(C(=O)O)OC(C)(C)O[C@H]3[C@@H]2O1 | 19.9 | 
CN1CCN(c2c(F)cc3c(=O)c(C(=O)O)cn4c3c2SCC4)CC1 | -6.36 | 
Cc1cccc(C)c1NC(=O)CN1CCCCCC1 | 6.19 | 
CCN(CC)CCOC(=O)C(Cc1cccc2ccccc12)CC1CCCO1 (stereo unspecified) | -4.1 | 
Cc1cc(-c2ccccc2)nnc1NCCN1CCOCC1 | -12.2 | 
CCN1CCN(C(=O)N[C@@H](C(=O)N[C@@H]2C(=O)N3C(C(=O)O)=C(CSc4nnnn4C)CS[C@H]23)c2ccc(O)cc2)C(=O)C1=O | 2.99 | 
O=C(CN1CCN(Cc2ccc3c(c2)OCO3)CC1)N1c2ccccc2Sc2ccccc21 | -15.8 | 
O=S(c1cc(Cl)cc(Cl)c1O)c1cc(Cl)cc(Cl)c1O | -6.81 | 
Oc1ccc(Cl)cc1Cc1cc(Cl)ccc1O |  | 19.5 µM (active)
Cc1ccc(O)c([C@H](CCN(C(C)C)C(C)C)c2ccccc2)c1 | -12 | 

Structure (SMILES) | activity change, negative = cytotoxic [%] | Potency
COc1ccc(CCN(C)CCCN2CCc3cc(OC)c(OC)cc3CC2=O)cc1OC | 3.92 | 
C=C[C@@]1(C)CC(=O)[C@]2(O)[C@@]3(C)[C@@H](O)CCC(C)(C)[C@@H]3[C@H](O)[C@H](OC(C)=O)[C@@]2(C)O1 | 11.6 | 
CCOc1ccccc1OCCN[C@H](C)Cc1ccc(OC)c(S(N)(=O)=O)c1 | -1.83 | 
CCCCC(CC)CN1CN(CC(CC)CCCC)CC(C)(N)C1 (stereo unspecified) | -17.2 | 
CC(=O)Nc1ccc(OC(=O)c2ccccc2OC(C)=O)cc1 | 4.05 | 
OCc1ccccn1 | 1.38 | 
COc1cc(O)c(C(=O)c2ccccc2)cc1S(=O)(=O)O | 2.67 | 
CCNC(=O)/C=C/c1cccc(Br)c1 | 6.58 | 
CCOc1ccc(NC(C)=O)cc1 | -11 | 
OC1C(O)C(O)C(O)C(O)C1O (stereo unspecified) | 1.51 | 
Clc1cccc(C(c2ccc3nc[nH]c3c2)n2ccnc2)c1 (stereo unspecified) | 6.54 | 
Nc1nc(Cl)nc2c1ncn2[C@@H]1O[C@H](CO)[C@@H](O)[C@@H]1F |  | 0.309 µM (active)
CC(=O)Nc1ncc([N+](=O)[O-])s1 | 20.9 | 
CC(C)Nc1cccnc1N1CCN(C(=O)c2cc3cc(NS(C)(=O)=O)ccc3[nH]2)CC1 | -8.57 | 
CN(C)CCOC(=O)C(c1ccccc1)C1(O)CCCC1 (stereo unspecified) | -20.8 | 

Assay: qHTS of pediatric cancer cell lines to identify multiple opportunities for drug repurposing: Primary screen for NB-EBc1 cells (AID 1347095);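 for activity change, negative = cytotoxic: plate controls were DMSO neutral control for no effect and bortezomib for full effect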
Conditions: NB-EBc1 neuroblastoma viability, CellTiter-Glo luminescence, 48 h; series mostly up to 46 µM; activity change, negative = cytotoxic: at the top concentration
How it was run: as §1

Structure (SMILES) | activity change, negative = cytotoxic [%] | Potency
O=C(O)P(=O)(O)O | 13.9 | 
C=C[C@H]1CN2CC[C@H]1C[C@@H]2[C@@H](O)c1ccnc2ccc(OC)cc12 | 5.92 | 
O=C(O)CCNC(=O)c1ccccc1 | 34.9 | 
CC(C)NCC(O)c1ccc2ccccc2c1 (stereo unspecified) | 9.49 | 
CC(=C(CCOC(=O)C(C)C)SSC(CCOC(=O)C(C)C)=C(C)N(C=O)Cc1cnc(C)nc1N)N(C=O)Cc1cnc(C)nc1N | 9.62 | 
CC1(C)OC[C@@H]2O[C@@]3(C(=O)O)OC(C)(C)O[C@H]3[C@@H]2O1 | 18.3 | 
CN1CCN(c2c(F)cc3c(=O)c(C(=O)O)cn4c3c2SCC4)CC1 | 37.6 | 
Cc1cccc(C)c1NC(=O)CN1CCCCCC1 | 4.53 | 
CCN(CC)CCOC(=O)C(Cc1cccc2ccccc12)CC1CCCO1 (stereo unspecified) | -8.72 | 
Cc1cc(-c2ccccc2)nnc1NCCN1CCOCC1 | -9.96 | 
CCN1CCN(C(=O)N[C@@H](C(=O)N[C@@H]2C(=O)N3C(C(=O)O)=C(CSc4nnnn4C)CS[C@H]23)c2ccc(O)cc2)C(=O)C1=O | 14.4 | 
O=C(CN1CCN(Cc2ccc3c(c2)OCO3)CC1)N1c2ccccc2Sc2ccccc21 | 1.71 | 
CC(=O)OC[C@H]1O[C@@H](n2ncc(=O)[nH]c2=O)[C@H](OC(C)=O)[C@@H]1OC(C)=O |  | 23.7 µM (active)
COc1ccc(CCN(C)CCCN2CCc3cc(OC)c(OC)cc3CC2=O)cc1OC | 13.3 | 
C=C[C@@]1(C)CC(=O)[C@]2(O)[C@@]3(C)[C@@H](O)CCC(C)(C)[C@@H]3[C@H](O)[C@H](OC(C)=O)[C@@]2(C)O1 | 33.2 | 
CCOc1ccccc1OCCN[C@H](C)Cc1ccc(OC)c(S(N)(=O)=O)c1 | 6.96 | 
CCO[C@@H]1O[C@H](C(COCc2ccccc2)OCc2ccccc2)[C@H](OCc2ccccc2)[C@H]1O (stereo partly specified) | 3.35 | 
CCCCC(CC)CN1CN(CC(CC)CCCC)CC(C)(N)C1 (stereo unspecified) | -12.2 | 
CC(=O)Nc1ccc(OC(=O)c2ccccc2OC(C)=O)cc1 | 8.78 | 
OCc1ccccn1 | 7.32 | 
COc1cc(O)c(C(=O)c2ccccc2)cc1S(=O)(=O)O | 17.4 | 
CCNC(=O)/C=C/c1cccc(Br)c1 | 9.56 | 
CCOc1ccc(NC(C)=O)cc1 | -13.2 | 
OC1C(O)C(O)C(O)C(O)C1O (stereo unspecified) | -5.85 | 
Clc1cccc(C(c2ccc3nc[nH]c3c2)n2ccnc2)c1 (stereo unspecified) | 10.7 | 
O=C1c2cccc3c2[C@H](CCC3)CN1[C@@H]1CN2CCC1CC2 | 11 | 
Nc1nc(Cl)nc2c1ncn2[C@@H]1O[C@H](CO)[C@@H](O)[C@@H]1F |  | 0.211 µM (active)
CC(=O)Nc1ncc([N+](=O)[O-])s1 | 41.6 | 
CC(C)Nc1cccnc1N1CCN(C(=O)c2cc3cc(NS(C)(=O)=O)ccc3[nH]2)CC1 | 16.9 | 
CN(C)CCOC(=O)C(c1ccccc1)C1(O)CCCC1 (stereo unspecified) | 10.6 | 
